Test results from PubChem BioAssay (Tox21).
Inconclusive results are not listed. Where a call stands in place of a potency, no number is given. Calls of active or inactive are those of the source. The call rests on the fitted dose curve; in most records, active means well fitted cell-killing curve with a large enough effect in the repeat runs; inconclusive means weak or mixed curves; inactive means flat fitted curve, though single readings scatter.
Potency means the concentration at half of the fitted maximal effect.

Assay: qHTS RealTime-Glo MT Cell Viability Assay in HepG2 cells - 16 hour (AID 1224885); further: nearly all actives have a fitted effect of over 50% in size
Conditions: RealTime-Glo luminescence; series mostly up to 76.8 µM
From the text: U.S. Tox21 Program National Center for Advancing Translational Sciences [NCATS] NIH Chemical Genomics Center [NCGC] U.S. Environmental Protection Agency [EPA] National Institutes of Environmental Health Sciences [NIEHS] National Toxicology Program [NTP] U.S. Food and Drug Administration [FDA] Tox21 Assay Overview: Measure of cell viability is critical in the cell-base assay. Analysis of cell viability is necessary for the characterization of cell responses to cytotoxic drugs and environmental stress. A RealTime-Glo MT Cell Viability Assay to monitor cell viability in real time of continues cell culture during 40 hours of compound treatment was used to screen Tox21 10K library compounds in HepG2 cells. The RealTime-Glo MT Cell Viability Assay is a nonlytic, homogeneous, bioluminescent method to measure cell viability in real time using a simple, plate-based method. The assay involves adding NanoLuc luciferase and a cell-permeant prosubstrate to cells in culture. Viable cells reduce the proprietary prosubstrate to generate a substrate for NanoLuc luciferase. This substrate diffuses from cells into the surrounding culture medium, where it is rapidly used by the NanoLuc Enzyme to produce a luminescent signal. The signal correlates with the number of viable cells, making the assay well suited for cytotoxicity studies.
Tox21 Assay Protocol Summary: The mixture of HepG2 cell suspension and reagents were dispensed at 600cells/6 ul/well in 1536-well tissue culture treated black solid bottom plates using a Multidrop dispenser. After the assay plates were incubated at a 37 C/5% CO2 incubator for 5 hours, 23 nL of compounds dissolved in DMSO, positive and negative controls was transferred to the assay plate by a pintool work station. The plates were incubated at 37 C for 40 hours. The luminescence intensity were measured at 0h, 8h, 16h, 24h, 32h and 40h time points using ViewLux plate reader during compound treatment.
For CCCC(=O)OCC(COC(=O)CCC)OC(=O)CCC, the Potency was “inactive”. For CO[Si](CCCNCCNCCN)(OC)OC, the Potency was “inactive”. For Clc1cc(Cl)c(-c2c(Cl)c(Cl)cc(Cl)c2Cl)cc1Cl, the Potency was “inactive”. With CCN(CC)c1cccc(C)c1 the Potency was “inactive”. With CCN(CC)CCNc1ccc(CO)c2sc3ccccc3c(=O)c12 the Potency was 23.9 µM (active). For CCC(=O)CC(C)CC (stereo not given), the activity change, negative = cytotoxic was 0.759% [at 0.29 µM] (inactive). For O=C(c1ccccc1)c1cc(Cl)ccc1O, the Potency was “inactive”. With CCCCOC(=O)C(C)CC (stereo not given) the Potency was “inactive”. With O=C1NCN(c2ccccc2)C12CCN(CCCC(c1ccc(F)cc1)c1ccc(F)cc1)CC2 the Potency was 7.56 µM (active). With C=C[C@](C)(O)CC[C@@H]1[C@@]2(C)CCCC(C)(C)[C@@H]2CC[C@@]1(C)O the Potency was 49 µM (active). With CCCC(C)CCC(C)=O (stereo not given) the Potency was “inactive”. In the case of c1cc(OCC2CO2)cc(OCC2CO2)c1 (stereo not given), the Potency is reported as “inactive”. With c1cc2c3c(c1)ccc1cccc(c13)C2 the Potency was “inactive”. In the case of CCC(=O)OCCc1ccccc1, the Potency is reported as “inactive”. With CCOCN(C(=O)CS(=O)(=O)O)c1c(C)cccc1CC the Potency was “inactive”. In the case of CCCCCCCCCC(=O)N(C)C, the Potency is reported as “inactive”. In the case of CC(=O)c1ccccc1N, the Potency is reported as “inactive”. For OCCCS, the Potency was “inactive”. In the case of CCCCCCCCCCCCCC[n+]1ccccc1, the Potency is reported as 21.9 µM (active). For COC(=O)NCCC[Si](OC)(OC)OC, the Potency was “inactive”. For CC(C)c1cccc(C(C)C)c1N1C(=O)c2ccc(O)cc2C1=O, the Potency was 49 µM (active). In the case of C/C=C/C=N/NC(=O)c1ccncc1, the Potency is reported as “inactive”. In the case of CCCCCCCCCCCCCCNCCO, the Potency is reported as 19 µM (active). In the case of C[Si](C)O[Si](C)C, the Potency is reported as “inactive”. With CC(NCCC(c1ccccc1)c1ccccc1)c1ccccc1 (stereo not given) the Potency was 21.3 µM (active). For O=C1OC(OC(=O)c2cccnc2Nc2cccc(C(F)(F)F)c2)c2ccccc21 (stereo not given), the Potency was “inactive”. For C=CC(=O)OCCC#N, the Potency was “inactive”. In the case of CCCC(CC)CCCCCCCN (stereo not given), the Potency is reported as “inactive”. With O=C(NO)c1ccccc1 the Potency was “inactive”. In the case of Cc1ccc(-n2[nH]c(C)c(N=Nc3cccc(-c4cccc(C(=O)O)c4)c3O)c2=O)cc1C, the Potency is reported as “inactive”. With CC1CNCC(C)O1 (stereo not given) the Potency was “inactive”. In the case of CC(=O)O[C@@H]1C[C@@H]2CC[C@@]1(C)C2(C)C, the Potency is reported as “inactive”. For O[C@@H](c1cc(C(F)(F)F)nc2c(C(F)(F)F)cccc12)[C@H]1CCCCN1, the Potency was 21.3 µM (active). With CC[N+](CC)(CC)Cc1ccccc1 the Potency was “inactive”. In the case of C(=C/c1ccccc1)/c1ccccc1, the Potency is reported as “inactive”. In the case of CCCCCCCCCCCCCc1ccccc1, the Potency is reported as “inactive”. In the case of CC(COC(=O)c1ccccc1)OC(=O)c1ccccc1 (stereo not given), the Potency is reported as “inactive”. With COc1cccc(CCc2ccccc2OCC(CN(C)C)OC(=O)CCC(=O)O)c1 (stereo not given) the Potency was “inactive”. For CCc1c(Br)c(Br)c(Br)c(Br)c1Br, the Potency was “inactive”. For O=C1c2c(O)ccc(O)c2C(=O)c2c(NCCNCCO)ccc(NCCNCCO)c21, the Potency was 19 µM (active).
